PubChem BioAssay (Tox21)
Values joined by “and” are separate entries in the source; they are usually repeats but may differ in a detail not shown here. Equal values may be shown once. Results filed as inconclusive are left out. Where a call stands in place of a potency, no number is given. The source holds several records for some structures; these can differ, active in one and inactive in another. Active and inactive are the calls of the source. Unless noted, calls follow the shape of the dose curve; as a rule, active = well fitted curve in the direction sought with a large enough effect in the repeat runs; inconclusive = weak or mixed curves; inactive = no such curve, though single readings can be large; an effect the other way counts as inactive or inconclusive.

Target: Aryl hydrocarbon receptor (Homo sapiens) (UniProt P35869)
Sequence (P35869 whole entry, looked up): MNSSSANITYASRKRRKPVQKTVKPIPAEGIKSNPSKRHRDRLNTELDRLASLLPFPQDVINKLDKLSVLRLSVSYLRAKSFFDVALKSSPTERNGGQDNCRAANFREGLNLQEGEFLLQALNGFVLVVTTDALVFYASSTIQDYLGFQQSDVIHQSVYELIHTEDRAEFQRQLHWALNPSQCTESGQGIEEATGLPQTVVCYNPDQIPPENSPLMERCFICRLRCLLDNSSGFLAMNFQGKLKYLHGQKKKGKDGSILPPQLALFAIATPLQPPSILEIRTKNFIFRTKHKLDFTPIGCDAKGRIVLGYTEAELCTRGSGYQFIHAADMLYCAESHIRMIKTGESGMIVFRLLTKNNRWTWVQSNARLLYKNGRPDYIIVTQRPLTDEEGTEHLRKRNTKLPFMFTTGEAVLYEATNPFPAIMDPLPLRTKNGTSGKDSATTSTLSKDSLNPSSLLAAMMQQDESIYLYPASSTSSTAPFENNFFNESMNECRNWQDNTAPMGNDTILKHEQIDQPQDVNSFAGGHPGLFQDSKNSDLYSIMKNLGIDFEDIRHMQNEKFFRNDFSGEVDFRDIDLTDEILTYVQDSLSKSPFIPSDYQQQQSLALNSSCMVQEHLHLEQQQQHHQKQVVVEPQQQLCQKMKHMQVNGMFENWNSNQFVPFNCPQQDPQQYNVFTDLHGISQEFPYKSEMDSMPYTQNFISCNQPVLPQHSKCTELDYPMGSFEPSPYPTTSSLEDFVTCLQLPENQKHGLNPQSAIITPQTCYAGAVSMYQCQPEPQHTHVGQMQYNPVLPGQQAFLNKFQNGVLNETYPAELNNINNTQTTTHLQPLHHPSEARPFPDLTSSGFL
Assay: qHTS assay to identify small molecule that activate the aryl hydrocarbon receptor (AhR) signaling pathway (AID 743085); also: nearly all actives have a fitted effect of over 15% in size; also: potency is read from the fitted curve at half-maximal effect;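 as to activation: HG2L7.5c1 human HepG2 liver cells with stably integrated DRE-driven firefly reporter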
Conditions: HepG2 AhR-luc (HG2L7.5c1), luciferase, 24 h; series mostly up to 70.3 µM
Outline: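 Luminescence (ONE-Glo) from a dioxin-responsive-element luciferase reporter in HG2L7.5c1 HepG2 cells after 24 hr compound exposure at 37C; viability measured by CellTiter-Fluor fluorescence beforehand.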
For `CC(C)(c1cc(Cl)c(O)c(Cl)c1)c1cc(Cl)c(O)c(Cl)c1`, the Potency was “inactive”. For `CN(C)c1ccc(C(=O)c2ccc(N(C)C)cc2)cc1`, the Potency was 428 nM (active) and 3.86 µM (active). For `Nc1ccncc1`, the Potency was “inactive”. With `CCOC(=S)S` the Potency was “inactive”. For `Oc1c(Cl)c(Cl)c(Cl)c(Cl)c1Cl`, the Potency was 3.37 µM (active). In the case of `O=C(O)C(F)(F)C(F)(F)C(F)(F)C(F)(F)C(F)(F)C(F)(F)C(F)(F)F`, the Potency is reported as “inactive”. In the case of `CCc1cccc(CC)c1N(COC)C(=O)CCl`, the Potency is reported as “inactive”. For `Nc1ccc(Cl)cc1N`, the Potency was 11.3 µM (active) and 13.7 µM (active). With `CCOCN(C(=O)CCl)c1c(C)cccc1CC` the Potency was “inactive”. For `S=C1NCCN1`, the Potency was “inactive”. For `Oc1cc(Cl)ccc1Oc1ccc(Cl)cc1Cl`, the Potency was “inactive and 21 µM (active)”. In the case of `C#CCOS(=O)OC1CCCCC1Oc1ccc(C(C)(C)C)cc1` (centres undefined), the Potency is reported as “inactive”. With `Nc1ccc(-c2ccccc2)cc1` the Potency was 9.69 µM (active). In the case of `Nc1ccc(-c2ccc(N)c(N)c2)cc1N`, the Potency is reported as 484 nM (active) and 3.06 µM (active). For `O=C1C=CC(=O)C=C1`, the Potency was “inactive”. For `O=Cc1ccco1`, the Potency was “inactive”. With `O=C(CCl)c1ccccc1` the Potency was “inactive”. For `C[C@]12CCC(=O)C[C@@H]1CC[C@@H]1[C@@H]2CC[C@]2(C)[C@@H](O)CC[C@@H]12`, the Potency was “inactive”. For `CCC(C)(c1ccc(O)cc1)c1ccc(O)cc1`, the Potency was “inactive”. For `N[C@@H](Cc1ccc(N(CCCl)CCCl)cc1)C(=O)O`, the Potency was “inactive”. In the case of `CC(C)=CC1C(C(=O)OCc2coc(Cc3ccccc3)c2)C1(C)C` (centres undefined), the Potency is reported as “inactive”.

System: not listed separately
Assay: qHTS assay to identify small molecule that activate the aryl hydrocarbon receptor (AhR) signaling pathway - cell viability counter screen (AID 743086);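 also: HepG2 liver cells carrying the AhR DRE luciferase reporter; nearly all actives have a fitted effect of over 45% in size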
Conditions: HepG2-AhR-luc viability, CellTiter-Fluor, 24 h; series mostly up to 70.3 µM
Outline: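 HepG2-AhR-luc (HG2L7.5c1) cells, 4000/well, treated 24 h at 37 C with compound; viability measured as CellTiter-Fluor fluorescence after 30 min in the same wells as the luciferase read.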
In the case of `c1ccc(NNc2ccccc2)cc1`, the Potency is reported as “inactive”. With `Cc1cc(C)cc(C)c1` the Potency was “inactive”. In the case of `c1cc(OCC2CO2)ccc1Cc1ccc(OCC2CO2)cc1` (centres undefined), the Potency is reported as “inactive”. With `CC(C)(c1cc(Cl)c(O)c(Cl)c1)c1cc(Cl)c(O)c(Cl)c1` the Potency was “inactive”. For `COc1ccc(C(CN(C)C)C2(O)CCCCC2)cc1` (centres undefined), the Potency was “inactive”. With `Nc1ccncc1` the Potency was “inactive”. For `CCOc1cc(C=O)ccc1O`, the Potency was “inactive”. With `CCCCCCCCC(=O)NCc1ccc(O)c(OC)c1` the Potency was “inactive”. In the case of `CC(C)c1ccc(CO)cc1`, the Potency is reported as “inactive”. For `CCOC(=S)S`, the Potency was “inactive”. In the case of `Oc1c(Cl)c(Cl)c(Cl)c(Cl)c1Cl`, the Potency is reported as “inactive”. With `N#CCCCl` the Potency was “inactive”. In the case of `O=C(O)C(F)(F)C(F)(F)C(F)(F)C(F)(F)C(F)(F)C(F)(F)C(F)(F)F`, the Potency is reported as “inactive”. With `NNC(=S)NN` the Potency was “inactive”. In the case of `CCc1cccc(CC)c1N(COC)C(=O)CCl`, the Potency is reported as “inactive”. With `CC(C)N(C(=O)SCC(Cl)=C(Cl)Cl)C(C)C` the Potency was “inactive”. For `CCOCN(C(=O)CCl)c1c(C)cccc1CC`, the Potency was “inactive”. In the case of `CCCCOCCOP(=O)(OCCOCCCC)OCCOCCCC`, the Potency is reported as “inactive”. In the case of `C=CCc1ccc2c(c1)OCO2`, the Potency is reported as “inactive”. In the case of `S=C1NCCN1`, the Potency is reported as “inactive”. In the case of `C1=Cc2cccc3cccc1c23`, the Potency is reported as “inactive”. For `C#CCOS(=O)OC1CCCCC1Oc1ccc(C(C)(C)C)cc1` (centres undefined), the Potency was “inactive”. With `Nc1ccc(-c2ccccc2)cc1` the Potency was “inactive”. In the case of `CCC(C)c1ccc(O)cc1` (centres undefined), the Potency is reported as “inactive”. With `O=C1C=CC(=O)C=C1` the Potency was “inactive”. With `O=Cc1ccco1` the Potency was “inactive”. With `C=CC(=O)OCCO` the Potency was “inactive”. For `Cc1ccc(N)c(N)c1`, the Potency was “inactive”. With `O=C(CCl)c1ccccc1` the Potency was “inactive”. For `C[C@]12CCC(=O)C[C@@H]1CC[C@@H]1[C@@H]2CC[C@]2(C)[C@@H](O)CC[C@@H]12`, the Potency was “inactive”. With `CCC(C)(c1ccc(O)cc1)c1ccc(O)cc1` the Potency was “inactive”. With `N#Cc1cc(Br)c(O)c(Br)c1` the Potency was “inactive”. For `N[C@@H](Cc1ccc(N(CCCl)CCCl)cc1)C(=O)O`, the Potency was “inactive”. In the case of `CC(C)=CC1C(C(=O)OCc2coc(Cc3ccccc3)c2)C1(C)C` (centres undefined), the Potency is reported as “inactive”.

Target: Peroxisome proliferator-activated receptor gamma (Homo sapiens) (UniProt P37231)
Sequence (P37231 whole entry, looked up): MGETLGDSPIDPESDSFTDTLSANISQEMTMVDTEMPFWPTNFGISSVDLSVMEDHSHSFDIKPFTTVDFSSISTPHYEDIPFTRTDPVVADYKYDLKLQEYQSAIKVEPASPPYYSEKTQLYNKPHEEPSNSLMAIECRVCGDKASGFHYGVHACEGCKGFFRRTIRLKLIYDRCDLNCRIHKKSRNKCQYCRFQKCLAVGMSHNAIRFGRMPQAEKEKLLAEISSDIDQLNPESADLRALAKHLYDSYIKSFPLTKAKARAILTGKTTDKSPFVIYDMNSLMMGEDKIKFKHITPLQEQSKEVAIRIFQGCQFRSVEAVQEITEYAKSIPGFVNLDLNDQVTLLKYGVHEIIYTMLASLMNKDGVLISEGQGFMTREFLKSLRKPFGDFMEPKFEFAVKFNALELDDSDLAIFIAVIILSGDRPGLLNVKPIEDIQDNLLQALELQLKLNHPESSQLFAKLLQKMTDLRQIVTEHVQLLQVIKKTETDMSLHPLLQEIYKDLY
Assay: qHTS assay to identify small molecule agonists of the peroxisome proliferator-activated receptor gamma (PPARg) signaling pathway (AID 743094; active = well fitted activation curve with a large enough effect in the signal ratio in the repeat runs, not every such curve was filed as active; the % refers to the signal ratio)
Conditions: HEK293H PPARg-UAS-bla, beta-lactamase FRET ratio, 17 h; series mostly up to 57 µM
Outline: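 Agonism was assessed in a beta-lactamase reporter system, HEK293H cells with a stably integrated UAS-bla construct under PPARg control; the 17 h treatment at 37C preceded a 1 h room-temperature FRET substrate read.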
For `COc1ccc(C(CN(C)C)C2(O)CCCCC2)cc1` (centres undefined), the Potency was “inactive”. With `CCCCCCCCC(=O)NCc1ccc(O)c(OC)c1` the Potency was “inactive”. In the case of `CC(C)c1ccc(CO)cc1`, the Potency is reported as “inactive”. In the case of `NNC(=S)NN`, the Potency is reported as “inactive”. In the case of `Nc1ccc(Cl)cc1N`, the Potency is reported as “inactive”. In the case of `CCOCN(C(=O)CCl)c1c(C)cccc1CC`, the Potency is reported as “inactive”. For `CCCCOCCOP(=O)(OCCOCCCC)OCCOCCCC`, the Potency was “inactive”. In the case of `C=CCc1ccc2c(c1)OCO2`, the Potency is reported as “inactive”. With `Oc1cc(Cl)ccc1Oc1ccc(Cl)cc1Cl` the Potency was “inactive”. For `C1=Cc2cccc3cccc1c23`, the Potency was “inactive”. In the case of `Nc1ccc(-c2ccc(N)c(N)c2)cc1N`, the Potency is reported as “inactive”. In the case of `O=C1C=CC(=O)C=C1`, the Potency is reported as “inactive”. In the case of `N#Cc1cc(Br)c(O)c(Br)c1`, the Potency is reported as “inactive”. In the case of `N[C@@H](Cc1ccc(N(CCCl)CCCl)cc1)C(=O)O`, the Potency is reported as “inactive”.

Target: Peroxisome proliferator-activated receptor gamma (Homo sapiens) (UniProt P37231)
Assay: qHTS assay to identify small molecule antagonists of the peroxisome proliferator-activated receptor gamma (PPARg) signaling pathway (AID 743191; calls by dose curve; also: nearly all actives have a fitted effect of over 30% in size; also: potency is read from the fitted curve at half-maximal effect)
Conditions: HEK293H PPARg-UAS-bla, beta-lactamase ratio, antagonist, 17 h; series mostly up to 62.6 µM
Outline: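 GeneBLAzer PPARg UAS-bla HEK293H cells, 5 h post-plating, exposed to compounds 17 h at 37C. LiveBLAzer B/G FRET substrate added for 1 h at room temperature; beta-lactamase reporter read by fluorescence intensity.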
With `COc1ccc(C(CN(C)C)C2(O)CCCCC2)cc1` (centres undefined) the Potency was “inactive”. In the case of `CCCCCCCCC(=O)NCc1ccc(O)c(OC)c1`, the Potency is reported as “inactive”. For `Oc1c(Cl)c(Cl)c(Cl)c(Cl)c1Cl`, the Potency was 3.4 µM (active). With `NNC(=S)NN` the Potency was “inactive”. With `CCCCOCCOP(=O)(OCCOCCCC)OCCOCCCC` the Potency was “inactive”. With `C1=Cc2cccc3cccc1c23` the Potency was “inactive”. In the case of `C#CCOS(=O)OC1CCCCC1Oc1ccc(C(C)(C)C)cc1` (centres undefined), the Potency is reported as 43.6 µM (active). In the case of `CCC(C)(c1ccc(O)cc1)c1ccc(O)cc1`, the Potency is reported as 30.9 µM (active) and 38.9 µM (active). With `N#Cc1cc(Br)c(O)c(Br)c1` the Potency was 54.9 µM (active) and 21.1 µM (active). In the case of `N[C@@H](Cc1ccc(N(CCCl)CCCl)cc1)C(=O)O`, the Potency is reported as “inactive”.
